RORg inh = ROR gamma (mouse) transcription inhibition; P51450; Drosophila S2 Gal4-RORgamma UAS-luciferase reporter, 20 h; Potency, µM (titrated, usually from 53.6 µM), without a hit: at the highest dose activity change, negative = inhibition, actives largely listed as inhibitors; 5.4% of 310,000 active; AID 2551; note: nearly all actives have a fitted effect of over 60% in size
Target sequence (P51450 whole entry, looked up, the tested form may be a part): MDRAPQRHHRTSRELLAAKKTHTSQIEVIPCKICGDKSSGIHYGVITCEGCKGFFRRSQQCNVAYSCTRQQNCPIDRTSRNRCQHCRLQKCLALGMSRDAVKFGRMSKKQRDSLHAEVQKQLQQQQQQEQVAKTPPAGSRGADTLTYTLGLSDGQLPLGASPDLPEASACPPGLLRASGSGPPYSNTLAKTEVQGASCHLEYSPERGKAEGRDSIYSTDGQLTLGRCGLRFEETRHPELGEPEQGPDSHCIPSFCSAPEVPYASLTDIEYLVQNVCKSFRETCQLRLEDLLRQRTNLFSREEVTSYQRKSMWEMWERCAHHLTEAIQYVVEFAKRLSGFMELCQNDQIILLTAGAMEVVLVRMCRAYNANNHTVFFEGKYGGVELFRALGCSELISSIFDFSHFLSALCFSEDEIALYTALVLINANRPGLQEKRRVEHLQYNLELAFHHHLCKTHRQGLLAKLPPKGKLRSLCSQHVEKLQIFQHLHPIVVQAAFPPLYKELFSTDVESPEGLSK
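Compounds are pin-transferred onto Drosophila Schneider cells expressing a copper-inducible Gal4–ROR gamma transactivation domain fusion. After 1 hr, copper sulfate is added to 700 uM final; luciferase is read 20 hr later.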
TDP1 cell CPT = growth inhibition of DT40 Tdp1-/-;hTDP1 cells with camptothecin (screen for TDP1 inhibitors). chicken DT40 Tdp1-/-;hTDP1 cells + 20 nM CPT, ATP luminescence, 48 h. Potency, µM (top dose mostly 46.2 µM), without a hit: top-dose activity change, negative = growth inhibition, most hits filed as inhibitors. AID 686979. 12% of 420,000 active; note: nearly all actives have a fitted effect of over 55% in size
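Chicken DT40 Tdp1-/- cells complemented with human TDP1, 400 cells/well, exposed to compounds plus 20 nM camptothecin for at least 48 h at 37 C; viability read as ATP content by CellTiter-Glo luminescence.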
Gal4-VP16 FLuc = counter-screen for ROR gamma inhibitors: Gal4-VP16 reporter. Drosophila S2 Gal4-VP16 UAS-luciferase, luminescence, 20 h. Potency, µM (top dose mostly 53.6 µM), for the others: top-dose activity, negative = inhibition, usual class: inhibitors. 3.5% of 310,000 active;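 note: Gal4-VP16 expression switched on by copper sulfate through the metallothionein promoter; nearly all actives have a fitted effect of over 50% in size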
TDP1 inh = blocks human tyrosyl-DNA phosphodiesterase 1 | recombinant TDP1, AlphaScreen DNA substrate cleavage | Potency, µM (doses to about 130 µM), for the others: top-dose activity change, negative = inhibition, usual class: inhibitors | 0.28% of 350,000 active; note: nearly all actives have a fitted effect of over 40% in size
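Recombinant human Tdp1 (E. coli-expressed, 1 nM final) preincubated with compounds 15 min at room temperature, then 5'-biotin/3'-phosphotyrosine-FITC DNA substrate (15 nM final) added for 5 min. AlphaScreen beads (10 ug/ml final) added 10 min; cleavage lowers signal.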
DT40 TDP1 no CPT = qHTS for Inhibitors of human tyrosyl-DNA phosphodiesterase 1 (TDP1): qHTS in cells in absence of CPT; DT40 Tdp1-/- hTDP1 cells, no CPT, ATP luminescence, 48 h; Potency, µM (titrated, usually from 46.2 µM), for inactives: top-dose activity change, negative = growth inhibition, usual class: inhibitors; 15% of 420,000 active; AID 686978, 2013; note: nearly all actives have a fitted effect of over 55% in size
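Chicken DT40 Tdp1-/- cells complemented with human TDP1, screened without camptothecin (DMSO vehicle only), 400 cells/well. Compounds pin-transferred, cells incubated at 37 °C for at least 48 hr. Growth read as ATP-dependent luminescence (CellTiter-Glo, 30 min at RT).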
Numbers without * were called inactive; ? = inconclusive; nt = no result shown; [ ] = dose if it differs, or a comment. In the library only some 19% were active in any assay of this set; here they are far more common. Calls come from the whole dose curve; as a rule, active = well fitted curve in the direction sought with a large enough effect; inconclusive = small, poorly fitted or top-dose-only effect, or another doubt; inactive = no such curve, though single readings can be large; an effect the other way counts as inactive or inconclusive. % is set by controls: 0 for no effect and ±100 for the full control effect; potency is the fitted concentration of half-maximal effect.

SMILES | RORg inh | TDP1 cell CPT | Gal4-VP16 FLuc | TDP1 inh | DT40 TDP1 no CPT
Cc1nn(-c2ccccc2)c2c1C(O)n1c(nc3ccccc31)S2 (stereo unspecified) | -14% | 15µM* | 5% | 2% | 16µM*
CC(C)(C)c1ccc(-c2nc3c(C#N)c(-c4ccc5c(c4)OCO5)ccn3n2)cc1 | 27% | 18µM* | 0% | 2% | 13µM*
CCOc1ccc(S(=O)(=O)N(CC(=O)Nc2cccnc2)c2ccccc2)cc1 | nt | ? | nt | nt | 16µM*
Cc1ccc2[nH]c(C)cc(=S)c2c1 | -14% | 13µM* | 9% | 1% | 16µM*
Cn1cnc([N+](=O)[O-])c1Oc1cccc2ccccc12 | ? | ? | ? | 4% | 29µM*
COc1ccc(NC(=O)c2cccc(NC(=O)C(C)C)c2)c([N+](=O)[O-])c1 | 10% | ? | 3% | -1% | 16µM*
COc1cccc(C(=O)CSc2nnc(COc3cccc4cccnc34)o2)c1 | -5% | 3.7µM* | ? | 10% | 4.1µM*
Cn1c(=O)[nH]c(=O)c2[nH]c(CN3CCN(Cc4ccccc4)CC3)nc21 | -17% | 13% | -2% | nt | 0%
CNC(=S)Nc1ccc(Cc2ccncc2)cc1 | -22% | -3% | -5% | 8% | 0%
Cc1cnc(C(=O)OCC(=O)c2ccc(C3CCCCC3)cc2)cn1 | nt | -11% | nt | nt | -25%
COc1ccc(CCNC(=O)C2CCN(C(=O)c3ccccc3C)CC2)cc1 | 36% | ? | -2% | nt | 18µM*
CCOC(=O)N1CCc2c(sc(NCc3ccc(OC)c(Br)c3)c2C(=O)Nc2cc(OC)ccc2OC)C1 | nt | ? | nt | 10% | ?
Nc1cnn(Cc2ccccc2F)c1 | -13% | ? | -16% | 6% | 21µM*
COc1ccccc1-c1cc2nc(-c3ccccc3)cc(N3CCN(C(=O)c4ccco4)CC3)n2n1 | nt | 12µM* | nt | nt | 6.5µM*
O=C(Nc1ccc(Nc2ccccc2)cc1)c1ccc(Br)cc1 | ? | ? | ? | nt | -20%
COc1cccc(NC(=O)Nc2cccn(Cc3ccc(C)cc3)c2=O)c1 | ? | -24% | -7% | 3% | -27%
COc1ccc(CNCc2cccc(Cl)c2)cc1 | -1% | ? | 23% | -1% | -25%
NC(=O)c1ccc(N=Cc2ccc([N+](=O)[O-])s2)cc1 | ? | 5.2µM* | 5.6µM* | 0% | 3.3µM*
CCOC(=O)N1CCc2c(sc3nc(SC(C)C)n(N)c(=O)c23)C1 | ? | 9.2µM* | ? | -3% | 23µM*
COc1ccc(C2=NN(CC(=O)NCc3ccccc3Cl)C(=O)CC2)cc1 | nt | -8% | nt | 3% | -19%
O=S1(=O)CC=C(CSC(=S)NC2CCS(=O)(=O)C2)C1 (stereo unspecified) | -26% | 10µM* | -18% | 0% | ?
O=C(NCC1Cc2cc(F)cc(-c3cnccn3)c2O1)c1cccc(Cl)c1 (stereo unspecified) | nt | ? | nt | nt | 18µM*
Cc1ccc(NS(=O)(=O)c2ccc3nc(-c4ccccc4)[nH]c3c2)c(Cl)c1 | nt | ? | nt | 2% | ?
CN1/C(=C\C=C(/C#N)C(=O)Nc2ccccc2F)C(C)(C)c2ccccc21 | 0% | -34% | -4% | -8% | -26%
CCNC(=S)NNC(=O)c1cc(-c2cccc(OCC)c2)nc2ccccc12 | 13µM* | 15µM* | ? | 11% | 10µM*
SMILES | RORg inh | TDP1 cell CPT | Gal4-VP16 FLuc | TDP1 inh | DT40 TDP1 no CPT
O=C1NCCN1CCNS(=O)(=O)c1cc(C(F)(F)F)cc(C(F)(F)F)c1 | -11% | -2% | 1% | 4% | 11%
O=C(COC(=O)c1ncc(Cl)c(Cl)c1Cl)NC1CCCCCC1 | nt | 1% | nt | -1% | -3%
C1=Cc2ccccc2/C1=C\c1cc[cH-]c1.[Fe+2].c1cc[cH-]c1 | nt | 11µM* | nt | nt | ?
Cc1cccc(OCC(=O)N(Cc2ccc(N(C)C)cc2)C2CCS(=O)(=O)C2)c1 (stereo unspecified) | 3% | -13% | 1% | 4% | -17%
CCSc1nnc(NC(=O)CSc2nc3c(c(=O)n2CC)SC(C)C3)s1 (stereo unspecified) | 18% | 13µM* | -13% | 2% | 8.2µM*
CCCc1nnc(NS(=O)(=O)c2ccccc2)s1 | -23% | ? | 3% | nt | -7%
CN(C)S(=O)(=O)c1cccc(NC(=S)NCc2ccco2)c1 | -43% | -3% | -14% | 8% | -16%
CN1CCN(c2ccccc2NC(=O)C(Cc2ccccc2)n2cccc2)CC1 (stereo unspecified) | 23% | 26µM* | -6% | 8% | ?
Cc1ccc(CNC(=O)CCCCCn2c(=O)c3sccc3n(CC(=O)Nc3c(C)cc(C)cc3C)c2=O)cc1 | nt | 11% | nt | 1% | 5%
CC(Sc1nnc2n1CCCCC2)C(=O)Nc1cccc(S(=O)(=O)N2CCOCC2)c1 (stereo unspecified) | nt | 5% | nt | 1% | 10%
COc1ccc(OC)c(NC(=O)c2ccccc2NS(=O)(=O)c2cccc3cccnc23)c1 | 3% | 3% | -5%[0.365 µM] | 3% | 29µM*
Cc1cc(C)c(C(=O)/C=C/c2ccc(C(C)C)cc2)c(=O)[nH]1 | ? | 23µM* | 32µM* | 6% | 16µM*
COc1ccc(C2CC(c3cccc(Br)c3)=NN2c2ccc(S(N)(=O)=O)cc2)cc1 (stereo unspecified) | nt | 26µM* | nt | -9%[56.1 µM] | ?
CN(C)CCCNC(=S)N(Cc1cccs1)Cc1cc2cc3c(cc2[nH]c1=O)OCCO3 | 14% | ? | 7% | 6% | ?
O=S(=O)(Nc1ccc(-c2ccc3nncn3n2)cc1)c1cc(F)ccc1F | nt | ? | nt | -4% | ?

Compound activity: PubChem, National Center for Advancing Translational Sciences (NCATS)
